The full data set covers some 7,900 targets. This sample favours those with a hit. About 0.6% of all pairs of compound and target were hits.
Tests used:
Test in all cases: log2 fold change, soluble protein after heating vs DMSO (PISA); higher = thermal stabilisation; K562 cells, 10 uM, 30 min; active = over 0.2 and 3.5 SD of the protein, either way, in both replicates (recomputed)
[1] = compound: CN1CCN(CCOc2cc(OC3CCOCC3)c3c(Nc4c(Cl)ccc5c4OCO5)ncnc3c2)CC1 [saracatinib]
Method in brief: (§1)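 K562 cells at 2×10^6 cells/mL were given 10 μM compound for 30 min. Aliquots then went through 3 min of heating across 48°C-58°C, were pooled, and were extracted in PBS with 0.5% NP-40 at 4°C, and the supernatant after 21,000xg for 90 min was quantified by TMTpro 16plex LC-MS/MS with channel sums equalised. Thermal stability relative to control samples, from duplicates, is given as log2 fold change.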

[2] = compound: CN1CCN(c2nc(C3=C(c4c[nH]c5ccccc45)C(=O)NC3=O)c3ccccc3n2)CC1 [sotrastaurin]
Method in brief: as §1

[3] = compound: CN1CC[C@H](c2c(O)cc(O)c3c(=O)cc(-c4ccccc4Cl)oc23)[C@H](O)C1 [alvocidib]
Method in brief: as §1

[4] = compound: CN1CCc2c(c3ccccc3n2Cc2ccc(C(=O)NO)cc2)C1 [Tubastatin A]
Method in brief: as §1

[5] = compound: CNC(=O)C1=CC=CC=C1NC2=NC(=NC=C2Cl)NC3=C(C=C(C=C3)N4CCOCC4)OC
Method in brief: as §1

[6] = compound: CNCc1ccc(-c2[nH]c3cc(F)cc4c3c2CCNC4=O)cc1 [rucaparib]
Method in brief: as §1

[7] = compound: CNc1nc(-c2ccc3c(N)n[nH]c3c2)cc(N2C[C@@H](C(=O)NC3CCCCC3)CC[C@H]2C)n1
Method in brief: as §1

[8] = compound: COC(=O)N[C@@H](C)CNc1nccc(-c2cn(C(C)C)nc2-c2cc(Cl)cc(NS(C)(=O)=O)c2F)n1 [encorafenib]
Method in brief: as §1

[9] = compound: CNC(=O)c1ccc(Nc2ncc(C(F)(F)F)c(NCc3nccnc3N(C)S(C)(=O)=O)n2)cc1 [defactinib]
Method in brief: as §1

[10] = compound: COC(=O)[C@H](CCSC)NC(=O)C1=C(C=C(C=C1)NC[C@H](CS)N)C2=CC=CC=C2
Method in brief: as §1

Measured: log2 fold change

SDHAF4 (UniProt Q5VUM1)
Sequence of UniProt Q5VUM1 (Q5VUM1 whole entry, looked up): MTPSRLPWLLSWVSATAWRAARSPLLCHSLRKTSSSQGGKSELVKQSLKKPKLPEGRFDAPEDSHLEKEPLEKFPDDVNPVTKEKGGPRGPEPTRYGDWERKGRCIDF
inactive: [1] 0.139 | [2] 0.072 | [3] 0.079 | [4] 0.086 | [5] -0.037 | [6] -0.067 | [7] -0.032 | [8] -0.01

RPA1 (UniProt P27694)
inactive: [1] -0.007 | [2] -0.016 | [3] -0.031 | [4] 0.039 | [5] 0.012 | [9] -0.076 | [6] 0.027 | [7] -0.01 | [8] 0.076 | [10] -0.021

RAB5IF isoform 5 (UniProt Q9BUV8)
inactive: [1] 0.114 | [2] -0.018 | [3] -0.115 | [4] -0.139 | [5] -0.08 | [9] -0.01 | [6] -0.014 | [7] -0.018 | [8] 0.08 | [10] 0.031

ROMO1 (UniProt P60602)
Sequence of UniProt P60602 (P60602 whole entry, looked up): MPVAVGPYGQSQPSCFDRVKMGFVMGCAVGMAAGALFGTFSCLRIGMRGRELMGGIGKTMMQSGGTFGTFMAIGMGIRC
inactive: [1] 0.022 | [2] -0.091 | [3] 0.023 | [4] 0.048 | [5] 0.013 | [6] -0.038 | [7] -0.012 | [8] 0.026

RNF167 (UniProt Q9H6Y7)
inactive: [1] -0.03 | [2] 0.064 | [3] 0.055 | [4] -0.021 | [5] 0.035 | [9] 0.059 | [7] 0.042 | [10] -0.006

RAB3IL1 (UniProt Q8TBN0)
inactive: [1] 0.007 | [2] -0.02 | [3] 0.06 | [4] -0.02 | [5] 0.023 | [9] -0.042 | [6] -0.005 | [7] 0.001 | [8] -0.03 | [10] -0.022

RIPK1 (UniProt Q13546)
Sequence of UniProt Q13546 (Q13546 whole entry, looked up): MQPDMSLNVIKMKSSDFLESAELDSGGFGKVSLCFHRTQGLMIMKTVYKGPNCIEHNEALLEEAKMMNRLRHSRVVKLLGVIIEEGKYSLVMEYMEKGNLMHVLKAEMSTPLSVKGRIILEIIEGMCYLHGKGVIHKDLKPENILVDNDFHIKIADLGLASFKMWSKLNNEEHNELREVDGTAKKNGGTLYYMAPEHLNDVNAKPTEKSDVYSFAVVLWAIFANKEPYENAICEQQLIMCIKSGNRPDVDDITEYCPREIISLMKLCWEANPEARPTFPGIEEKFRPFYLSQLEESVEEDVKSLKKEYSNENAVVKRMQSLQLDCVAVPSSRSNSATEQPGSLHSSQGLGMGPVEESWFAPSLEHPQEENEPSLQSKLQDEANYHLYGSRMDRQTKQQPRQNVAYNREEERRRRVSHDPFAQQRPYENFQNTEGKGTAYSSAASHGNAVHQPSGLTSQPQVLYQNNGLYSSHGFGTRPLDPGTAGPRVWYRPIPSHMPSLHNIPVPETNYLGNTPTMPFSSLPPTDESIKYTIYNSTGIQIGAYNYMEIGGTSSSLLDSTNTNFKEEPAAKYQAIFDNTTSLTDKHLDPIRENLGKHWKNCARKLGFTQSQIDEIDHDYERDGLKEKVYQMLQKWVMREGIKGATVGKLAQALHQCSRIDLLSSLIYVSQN
inactive: [1] -0.197 | [2] -0.208 | [3] -0.047 | [4] 0.017 | [5] 0.191 | [9] 0.028 | [6] 0.161 | [7] 0.212 | [8] 0.073 | [10] -0.097

SGPL1 (UniProt O95470)
inactive: [1] -0.014 | [2] 0.03 | [3] 0.04 | [4] -0.031 | [5] 0.064 | [9] 0.012 | [6] 0.1 | [7] 0.015 | [8] 0.08 | [10] -0.157

RAP2C (UniProt Q9Y3L5)
Sequence of UniProt Q9Y3L5 (Q9Y3L5 whole entry, looked up): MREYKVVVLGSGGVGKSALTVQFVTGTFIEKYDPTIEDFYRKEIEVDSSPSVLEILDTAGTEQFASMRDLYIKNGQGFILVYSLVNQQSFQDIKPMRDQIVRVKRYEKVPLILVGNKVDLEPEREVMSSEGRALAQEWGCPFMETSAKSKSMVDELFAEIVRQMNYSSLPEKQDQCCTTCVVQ
inactive: [1] 0.04 | [2] 0.026 | [3] -0.009 | [4] -0.014 | [5] -0.058 | [9] -0.044 | [6] -0.003 | [7] -0.054 | [8] -0.041 | [10] 0.01

SCAMP2 (UniProt H3BUB6)
inactive: [1] -0.149 | [2] 0.171 | [3] 0.253 | [4] -0.056 | [5] -0.043 | [9] 0.088 | [6] 0.072 | [7] -0.155 | [8] -0.311 | [10] 0.096

SAMSN1 isoform 3 (UniProt Q9NSI8)
Sequence of UniProt Q9NSI8 (Q9NSI8 whole entry, looked up): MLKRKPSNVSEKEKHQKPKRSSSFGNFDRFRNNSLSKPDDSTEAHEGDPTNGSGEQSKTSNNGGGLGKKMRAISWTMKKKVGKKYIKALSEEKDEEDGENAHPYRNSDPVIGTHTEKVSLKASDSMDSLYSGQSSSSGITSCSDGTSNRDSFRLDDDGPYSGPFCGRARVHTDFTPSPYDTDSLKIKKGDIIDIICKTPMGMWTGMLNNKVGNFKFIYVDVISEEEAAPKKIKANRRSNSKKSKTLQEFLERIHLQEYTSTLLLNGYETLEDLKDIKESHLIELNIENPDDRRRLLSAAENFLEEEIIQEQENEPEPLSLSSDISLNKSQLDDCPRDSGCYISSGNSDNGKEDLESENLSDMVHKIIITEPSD
inactive: [1] -0.023 | [2] -0.081 | [3] -0.058 | [4] 0.036 | [5] 0.002 | [9] -0.051 | [6] -0.003 | [7] -0.029 | [8] 0.046 | [10] 0.024

RALA (UniProt P11233)
Sequence of UniProt P11233 (P11233 whole entry, looked up): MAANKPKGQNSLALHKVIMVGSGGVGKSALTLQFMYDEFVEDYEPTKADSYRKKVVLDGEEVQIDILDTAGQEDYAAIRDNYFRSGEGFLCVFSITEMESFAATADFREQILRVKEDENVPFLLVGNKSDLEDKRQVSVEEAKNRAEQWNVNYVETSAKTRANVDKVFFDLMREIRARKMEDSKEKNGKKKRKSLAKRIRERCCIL
active: [1] 0.203
inactive: [2] 0.05 | [3] 0.013 | [4] -0.008 | [5] -0.045 | [9] 0.017 | [6] 0.002 | [7] 0.086 | [8] 0.033 | [10] 0.004

RPS12 (UniProt P25398)
inactive: [1] -0.014 | [2] -0.023 | [3] 0.123 | [4] 0.017 | [5] 0.049 | [9] 0.092 | [6] 0.12 | [7] -0.008 | [8] 0.02 | [10] 0.015

RPS21 (UniProt P63220)
inactive: [1] -0.017 | [2] 0.005 | [3] 0.104 | [4] 0.246 | [5] 0.039 | [9] 0.052 | [6] -0.039 | [7] -0.001 | [8] 0.021 | [10] 0.027

RICTOR isoform 3 (UniProt Q6R327)
active: [2] 0.708
inactive: [1] 0.087 | [4] 0.092 | [5] 0.114 | [6] -0.128 | [7] 0.154 | [8] 0.068

RALGPS2 (UniProt Q86X27)
inactive: [1] -0.042 | [3] 0.192 | [4] 0.18 | [5] -0.098 | [9] 0.176 | [6] -0.133 | [7] 0.159 | [8] 0.425 | [10] -0.101

RPS6KA3 (UniProt P51812)
Sequence of UniProt P51812 (P51812 whole entry, looked up): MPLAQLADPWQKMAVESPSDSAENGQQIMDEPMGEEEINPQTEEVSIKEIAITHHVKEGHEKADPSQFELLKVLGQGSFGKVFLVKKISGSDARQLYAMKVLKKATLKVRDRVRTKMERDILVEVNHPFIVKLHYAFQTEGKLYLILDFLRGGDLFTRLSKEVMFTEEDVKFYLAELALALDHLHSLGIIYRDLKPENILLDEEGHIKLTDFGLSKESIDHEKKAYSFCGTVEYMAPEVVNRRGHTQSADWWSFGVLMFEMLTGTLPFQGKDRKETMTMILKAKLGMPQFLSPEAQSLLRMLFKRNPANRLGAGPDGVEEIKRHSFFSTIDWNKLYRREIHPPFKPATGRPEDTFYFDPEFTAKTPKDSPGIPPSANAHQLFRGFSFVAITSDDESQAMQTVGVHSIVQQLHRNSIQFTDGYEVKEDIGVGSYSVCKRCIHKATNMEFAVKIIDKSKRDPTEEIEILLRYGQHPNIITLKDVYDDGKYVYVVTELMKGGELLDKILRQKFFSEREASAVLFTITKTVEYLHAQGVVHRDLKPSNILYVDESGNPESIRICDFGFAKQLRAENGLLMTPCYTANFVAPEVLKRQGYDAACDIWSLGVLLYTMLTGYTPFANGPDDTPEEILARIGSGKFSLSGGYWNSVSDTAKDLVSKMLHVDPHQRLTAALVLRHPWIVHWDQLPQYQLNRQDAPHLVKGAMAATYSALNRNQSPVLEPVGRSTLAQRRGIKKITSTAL
inactive: [1] 0.021 | [2] -0.049 | [3] -0.046 | [4] 0.019 | [9] -0.148 | [6] 0.006 | [7] -0.049 | [8] -0.01 | [10] -0.027

RELA (UniProt Q04206)
inactive: [1] 0.027 | [2] -0.036 | [4] -0.017 | [5] 0.032 | [9] -0.077 | [6] -0.026 | [7] -0.029 | [8] 0.044 | [10] -0.011

SCLT1 (UniProt Q96NL6)
inactive: [1] 0.073 | [2] -0.095 | [3] 0 | [4] 0.116 | [9] -0.047 | [7] 0.121 | [10] -0.087

SEMG2 (UniProt Q02383)
inactive: [2] -0.016 | [3] 0.206 | [4] 0.025 | [6] -0.033 | [8] -0.011

RBM26 isoform 3 (UniProt Q5T8P6)
inactive: [2] -0.052

SLC1A3 (UniProt P43003)
active: [7] 0.481
inactive: [1] 0.277 | [3] 0.056 | [4] -0.157 | [5] -0.034 | [9] -0.013 | [6] 0.027 | [8] 0.072 | [10] 0.106

RNF220 isoform 3 (UniProt Q5VTB9)
inactive: [5] -0.067

RAB3D (UniProt O95716)
inactive: [1] 0.295 | [3] 0.126 | [4] 0.024 | [5] 0.022 | [9] 0.064 | [6] -0.021 | [7] -0.016 | [8] -0.043 | [10] -0.094

RBM6 (UniProt P78332)
inactive: [1] -0.032 | [2] -0.077 | [3] -0.073 | [4] -0.077 | [7] 0.247

RBM48 isoform 2 (UniProt Q5RL73)
inactive: [2] -0.001 | [3] -0.011 | [4] 0.016 | [5] -0.065

RMDN2 isoform 2 (UniProt Q96LZ7)
inactive: [9] -0.218 | [10] -0.206

RAD50, A0A494C0Y7
inactive: [1] -0.101 | [2] 0.048 | [3] -0.026 | [4] -0.079 | [9] -0.146 | [6] -0.206 | [7] 0.198 | [8] 0.15 | [10] -0.055

SH3PXD2B (UniProt A1X283)
inactive: [2] -0.017 | [3] -0.047 | [4] -0.013 | [5] 0.061 | [9] 0.013 | [6] 0.238 | [8] 0.011 | [10] 0.359

RPS6KA5 (UniProt O75582)
inactive: [5] 0.083 | [6] 0.135 | [8] 0.148

SDC3 (UniProt O75056)
inactive: [1] -0.251 | [2] -0.074 | [3] 0.051 | [4] 0.163 | [9] -0.004 | [6] -0.513 | [7] 0.036 | [8] 0.125 | [10] 0.034

SERINC1 (UniProt Q9NRX5)
Sequence of UniProt Q9NRX5 (Q9NRX5 whole entry, looked up): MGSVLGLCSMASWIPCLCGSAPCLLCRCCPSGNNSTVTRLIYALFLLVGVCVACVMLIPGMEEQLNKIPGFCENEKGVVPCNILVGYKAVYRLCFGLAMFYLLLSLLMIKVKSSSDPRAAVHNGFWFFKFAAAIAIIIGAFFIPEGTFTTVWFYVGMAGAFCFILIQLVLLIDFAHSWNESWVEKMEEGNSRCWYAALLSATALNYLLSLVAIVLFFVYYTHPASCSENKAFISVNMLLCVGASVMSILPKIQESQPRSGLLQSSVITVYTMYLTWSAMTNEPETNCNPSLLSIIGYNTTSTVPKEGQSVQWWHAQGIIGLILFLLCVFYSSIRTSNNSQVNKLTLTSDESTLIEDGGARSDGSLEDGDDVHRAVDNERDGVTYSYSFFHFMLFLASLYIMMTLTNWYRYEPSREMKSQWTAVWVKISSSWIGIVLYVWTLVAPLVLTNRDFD
inactive: [1] 0.093 | [2] -0.053 | [4] -0.128 | [5] -0.008 | [9] 0.031 | [6] -0.095 | [7] -0.088 | [8] -0.062 | [10] 0.055

S100A10 (UniProt P60903)
Sequence of UniProt P60903 (P60903 whole entry, looked up): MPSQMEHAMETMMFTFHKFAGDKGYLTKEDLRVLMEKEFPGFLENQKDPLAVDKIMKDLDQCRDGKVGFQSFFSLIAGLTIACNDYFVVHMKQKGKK
inactive: [2] -0.147 | [3] -0.293 | [4] 0.195 | [6] -0.038 | [8] -0.293

SDCBP isoform 2 (UniProt O00560)
Sequence of UniProt O00560 (O00560 whole entry, looked up): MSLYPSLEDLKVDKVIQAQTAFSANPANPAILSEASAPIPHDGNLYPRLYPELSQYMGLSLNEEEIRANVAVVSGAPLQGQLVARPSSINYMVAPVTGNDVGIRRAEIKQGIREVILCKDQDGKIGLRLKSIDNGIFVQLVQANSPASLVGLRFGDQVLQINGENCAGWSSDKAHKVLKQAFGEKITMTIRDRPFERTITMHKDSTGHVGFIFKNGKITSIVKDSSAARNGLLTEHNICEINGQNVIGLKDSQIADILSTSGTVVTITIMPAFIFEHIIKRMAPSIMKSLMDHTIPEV
active: [7] -0.756
inactive: [1] -0.175 | [2] 0.042 | [4] -0.301 | [5] 0.115 | [6] -0.036 | [8] 0.032

RNF26 (UniProt Q9BY78)
inactive: [9] 0.119 | [10] 0.292

RPAIN isoform 8 (UniProt Q86UA6)
Sequence of UniProt Q86UA6 (Q86UA6 whole entry, looked up): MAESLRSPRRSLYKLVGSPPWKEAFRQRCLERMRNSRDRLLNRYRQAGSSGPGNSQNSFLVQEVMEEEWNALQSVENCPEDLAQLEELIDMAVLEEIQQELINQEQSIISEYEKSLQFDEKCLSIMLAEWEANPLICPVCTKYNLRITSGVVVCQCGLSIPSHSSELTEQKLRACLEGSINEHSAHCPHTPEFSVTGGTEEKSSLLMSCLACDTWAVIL
inactive: [1] -0.036 | [2] -0.09 | [3] -0.036 | [4] -0.016 | [9] -0.231 | [7] -0.082 | [10] 0.094

SCYL3 isoform 2 (UniProt Q8IZE3)
Sequence of UniProt Q8IZE3 (Q8IZE3 whole entry, looked up): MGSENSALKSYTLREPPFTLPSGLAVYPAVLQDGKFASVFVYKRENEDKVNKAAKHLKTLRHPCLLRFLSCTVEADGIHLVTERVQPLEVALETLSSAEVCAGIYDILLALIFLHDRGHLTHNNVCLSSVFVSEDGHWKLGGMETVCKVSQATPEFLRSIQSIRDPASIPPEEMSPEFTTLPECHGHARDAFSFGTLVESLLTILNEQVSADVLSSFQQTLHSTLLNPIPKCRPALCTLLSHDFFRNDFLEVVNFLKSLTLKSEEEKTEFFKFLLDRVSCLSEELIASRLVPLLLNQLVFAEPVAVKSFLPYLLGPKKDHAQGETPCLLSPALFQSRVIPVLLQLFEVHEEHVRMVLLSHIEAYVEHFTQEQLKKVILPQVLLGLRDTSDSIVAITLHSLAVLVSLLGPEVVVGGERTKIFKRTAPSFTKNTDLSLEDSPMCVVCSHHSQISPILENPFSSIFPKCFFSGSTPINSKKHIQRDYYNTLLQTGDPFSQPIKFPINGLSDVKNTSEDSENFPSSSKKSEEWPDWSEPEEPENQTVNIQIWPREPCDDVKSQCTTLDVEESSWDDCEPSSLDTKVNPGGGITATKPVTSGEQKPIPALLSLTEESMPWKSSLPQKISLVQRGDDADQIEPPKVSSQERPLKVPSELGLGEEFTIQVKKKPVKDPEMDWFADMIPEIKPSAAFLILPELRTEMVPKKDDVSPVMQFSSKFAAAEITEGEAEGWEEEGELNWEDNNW
inactive: [1] 0.014 | [3] 0.142 | [4] -0.063 | [5] -0.042 | [9] -0.014 | [6] 0.06 | [7] -0.009 | [8] 0.021 | [10] -0.025

RPS3A (UniProt D6R9B6)
inactive: [1] -0.125 | [2] 0.202 | [4] 0.051 | [7] -0.086

RBBP6 (UniProt Q7Z6E9)
inactive: [2] 0.11 | [3] -0.17 | [4] 0.074 | [5] -0.006 | [9] -0.056 | [6] 0.067 | [8] 0.055 | [10] 0.04

SAP30 (UniProt O75446)
inactive: [1] -0.018 | [2] -0.185 | [3] -0.035 | [5] 0.121 | [9] -0.003 | [7] 0.014 | [10] 0.044

SF3B5 (UniProt Q9BWJ5)
Sequence of UniProt Q9BWJ5 (Q9BWJ5 whole entry, looked up): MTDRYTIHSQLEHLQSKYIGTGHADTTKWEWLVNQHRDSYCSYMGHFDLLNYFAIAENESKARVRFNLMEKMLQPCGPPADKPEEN
inactive: [1] -0.382 | [2] 0.055 | [4] 0.048 | [5] 0.023 | [9] -0.039 | [6] 0.086 | [7] -0.015 | [8] -0.025 | [10] 0.061

RUNX1 isoform 8 (UniProt Q01196)
inactive: [1] -0.025 | [2] -0.132 | [5] -0.046 | [9] 0.01 | [6] 0.024 | [7] 0.014 | [8] 0.183 | [10] 0.047

RNF41 (UniProt Q9H4P4)
inactive: [6] -0.087 | [8] -0.016

RPS3 (UniProt E9PJN9)
inactive: [1] -0.069 | [4] 0.105 | [6] 0.064 | [7] -0.028 | [8] 0.052

RPS19 (UniProt M0R2L9)
inactive: [4] -0.186

RAB3IL1 (UniProt E9PK89)
inactive: [2] -0.082 | [3] 0.009 | [4] -0.095 | [5] -0.011 | [9] -0.016 | [6] -0.074 | [8] 0.084 | [10] 0.045

RNF185 (UniProt Q96GF1)
inactive: [3] -0.003 | [4] 0.011 | [5] 0.001 | [9] -0.023 | [6] 0.006 | [8] -0.094 | [10] 0.125

RBMY1E (UniProt A6NEQ0)
Sequence of UniProt A6NEQ0 (A6NEQ0 whole entry, looked up): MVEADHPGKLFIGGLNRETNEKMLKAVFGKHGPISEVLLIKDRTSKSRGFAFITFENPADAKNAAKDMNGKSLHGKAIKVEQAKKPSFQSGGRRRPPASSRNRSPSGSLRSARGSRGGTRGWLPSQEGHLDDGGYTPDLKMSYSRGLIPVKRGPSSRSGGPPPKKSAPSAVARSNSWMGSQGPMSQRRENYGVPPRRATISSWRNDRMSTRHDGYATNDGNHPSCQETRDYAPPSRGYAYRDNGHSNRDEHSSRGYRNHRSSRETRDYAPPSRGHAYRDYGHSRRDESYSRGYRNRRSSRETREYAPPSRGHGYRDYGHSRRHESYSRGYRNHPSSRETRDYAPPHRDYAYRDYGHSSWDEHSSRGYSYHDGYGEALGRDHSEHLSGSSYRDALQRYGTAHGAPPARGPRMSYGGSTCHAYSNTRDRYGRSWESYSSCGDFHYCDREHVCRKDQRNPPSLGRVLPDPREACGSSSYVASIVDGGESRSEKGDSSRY
inactive: [3] -0.015 | [4] 0.016 | [5] -0.049 | [6] -0.055 | [8] 0.182

Reference: the supplement of paper PMC10849652
